Screening results as filed in PubChem.
CHX counter = counter-screen for Shiga toxin inhibitors: cycloheximide protein synthesis inhibition; cell reporter, cycloheximide protein synthesis inhibition counterscreen; max response, %; 300,000 compounds, 12% hits; AID 2314; in the data active means max response mostly above about 13%, no sharp cut-off; inactive means mostly below about 14%; further: read at 38.3 µM for the half of the compounds with a filed dose; 0% is about no effect
Pf growth 48h = inhibits P. falciparum growth in the first generation, 48 h | P. falciparum luciferase growth in erythrocytes, 48 h | Potency, µM (titrated, usually from 28.7 µM), inactives show top-dose activity change, negative = inhibition, most hits filed as inhibitors | 310,000 compounds, 5.9% hits | AID 504832; further: potency means the concentration at half of the fitted maximal effect; on the % scale 0 is the no-effect control and ±100 the full control effect
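Read-out is firefly luciferase luminescence from an integrated reporter in P. falciparum, so falling signal marks reduced parasite growth. Infected erythrocytes were at 2% hematocrit and 0.1% parasitemia (final) in Albumax-supplemented RPMI 1640.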
NS1 function inh = blocks influenza NS1 protein function | Potency, µM (highest dose often 46.1 µM), for the others: top-dose activity, positive = more growth | 270,000 compounds, 0.4% hits; calls by dose curve; further: potency means the concentration at half of the fitted maximal effect; actives are rising curves; nearly all actives have a fitted effect of over 50% in size
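S. cerevisiae expressing influenza A NS1, grown in glucose, washed, then diluted 1:100 into pH 6.0 -URA galactose medium with 23 nl compound. Growth recovery read as OD600; NS1-free strain serves as control.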
Pf growth 96h = P. falciparum growth inhibition at 96 hours; 320,000 compounds, 6.9% hits; Potency, µM (series often up to 28.7 µM), for the others: at the top dose activity change, negative = inhibition, usual class: inhibitors; AID 504834; P. falciparum luciferase reporter growth, 96 h; further: potency means the concentration at half of the fitted maximal effect; on the % scale 0 is the no-effect control and ±100 the full control effect
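Two-generation exposure (96 h) targets delayed-death phenotype. Reporter parasites carrying integrated firefly luciferase, in red cells at 2% hematocrit and 0.05% parasitemia final, kept at 37 C, 5% CO2; luminescence loss indicates inhibition.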
Shiga inhibitor = Shiga toxin inhibition; Vero cells, Shiga toxin protein synthesis inhibition reporter; inhibition, % at 38.7 µM; 290,000 compounds, 9.2% hits; in the data active means inhibition mostly above about 28%, no sharp cut-off; inactive means mostly below about 43%; further: 0% is about no effect
Active calls of the source: *; ? = inconclusive; / = no result given; [ ] = another dose, or the depositor's remark. Compounds with a hit are over-represented: about 21% of the library has one in this group of screens. Unless noted, the call rests on the fitted dose curve; in most records, active means well fitted inhibition curve with a large enough effect; inconclusive means small, poorly fitted or top-dose-only effect, or another doubt; inactive means no such curve, though single readings can be large or run the other way.

SMILES | CHX counter | Pf growth 48h | NS1 function inh | Pf growth 96h | Shiga inhibitor
Cc1cc(C(=O)N/N=C\c2cc(C(C)(C)C)c(O)c(C(C)(C)C)c2)n[nH]1 | -3 | -17% | -7% | 10% | 4
CCOC(=O)C1(Cc2ccccc2C)CCCN(C(=O)CCc2cccnc2)C1 (stereo unspecified) | 32* | ? | -5% | 0% | 33*
Cn1c(=O)c2c(nc(CN3CCN(C(=O)c4ccco4)CC3)n2CCCc2ccccc2)n(C)c1=O | -5 | / | 0% | 7.4µM* | -18
CCOc1cccc2sc(N(CCN(C)C)C(=O)c3ccc4c(c3)OCCO4)nc12 | -1 | -19% | -12% | ? | -18
COc1nc(OC/C(N)=N/O)nc(N2CCOCC2)n1 | -4 | -7% | 1% | 166% | 7
CCOC(=O)N1CCN(Cc2nc3c(c(=O)n(C)c(=O)n3C)n2Cc2ccccc2C)CC1 | 1 | 10µM* | -9% | ? | -17
CC(C)(C)C1CCC(=NNC(=S)Nc2cccnc2)CC1 (stereo unspecified) | -1 | 6% | / | 0% | 4
CC(=O)NCc1ccc(-c2csc(-c3cccs3)n2)cc1 | 21* | 88% | -21% | 152% | 86*
C/C(=N\NC(=O)c1nn(C)c(C)c1Br)c1ccc(NC(=O)C2CCCC2)cc1 | 41* | -18% | -8% | 13µM* | 107*
Cc1ccc(C)c(NC(=O)/C(C#N)=C/c2cn(CC(=O)NCc3ccco3)c3ccccc23)c1 | -3 | 17% | 6% | 15µM* | -13
O=C1CCCN1CCCNS(=O)(=O)c1ccc(F)c(F)c1 | -2 | 52% | 6% | ? | -12
C/C(=N\NC(=O)CCC(=O)NCc1ccccc1)c1ccco1 | 11 | 6% | -2% | -16% | 13
CC(=O)N1CCN(CC(=O)Nc2c(Cl)ccc(C)c2Cl)CC1 | -1 | 0% | 22% | 48% | 4
CC1(C)Cc2c(sc3[nH]c(=S)[nH]c(=O)c23)CO1 | -5 | 48% | 2% | ? | -7
CN1C(=O)CSc2ccc(NC(=O)N3CCc4ccccc43)cc21 | -2 | -2% | -89% | ? | 25
CC(=O)N/C(=C\c1ccc(C)o1)C(=O)NCc1ccccc1 | -2 | -3% | 13% | ? | -7
Cc1csc(NC(=O)Cc2ccccc2[N+](=O)[O-])n1 | 16 | 27% | 2% | -63% | 9
CCCc1cc(=O)n2[nH]c(NCc3c(Cl)cccc3Cl)nc2n1 | -1 | -12% | 1% | / | -14
Cc1ccc(NC(=O)c2cccnc2)cc1S(=O)(=O)N(C)C | 12 | -29% | / | 9% | 23
CCN1CCN(C(C)C(=O)NC2CCCCC2)CC1 (stereo unspecified) | -2 | 4% | 11% | 37% | -3
CCOc1ccc(S(=O)(=O)Nc2ccc(C(=O)NCCCN3CCOCC3)cc2)cc1 | / | 29% | / | 7% | /
CC(C)c1ccc(NC(=O)C(c2ccccc2)N2CCN(C(=O)c3ccco3)CC2)cc1 (stereo unspecified) | 55* | 9.3µM* | -74% | ? | 125*
COc1cc(OC)cc(C(=O)Nc2ccc(C(=O)c3ccncc3)cc2)c1 | 16 | 27% | -17% | ? | 21
Cc1occc1C(=O)Nc1sc2c(c1C(N)=O)CCCCC2 | 29* | 82% | -37% | -7% | 62*
CC1(C)CC(=O)c2c(-c3cccs3)n[nH]c2C1 | 18* | 34% | -33% | 27% | 90*
SMILES | CHX counter | Pf growth 48h | NS1 function inh | Pf growth 96h | Shiga inhibitor
CCC(COC)NC(=O)CCc1nnc(Cc2c[nH]c3ccccc23)o1 (stereo unspecified) | -2 | 6% | 24% | 13µM* | 2
COc1cc2c(cc1OC)C(=O)CC(C)S2 (stereo unspecified) | -3 | 4% | -5% | 0% | -7
COc1cc(SC)ccc1C(=O)NCCc1c[nH]c2ccccc12 | 27* | 56% | -80% | -15% | 59
O=C1C(=O)N(CCN2CCOCC2)C(c2cccnc2)/C1=C(/O)c1ccccc1 (stereo unspecified) | -1 | 18% | 4% | -9% | -6
O=C(O)CCC(=O)N1CCc2cc(S(=O)(=O)NCCc3ccc(Cl)cc3)ccc21 | 0 | 9% | 8% | ? | 11
COc1ccc(OC)c(CCNC(=O)c2ccc(CS(=O)Cc3cccc(Cl)c3)o2)c1 (stereo unspecified) | 2 | ? | -1% | 4.1µM* | 0
COc1ccc(NC(=O)CSc2nc(SC)ns2)cc1 | 19* | 118% | -3% | 2% | 89*
CC(C)Nc1nc(NC(C)C)nc(N(C#N)CCOc2ccc(Cl)cc2Cl)n1 | 2 | 10µM* | -3% | ? | 1
O=C(Cn1nc(C(=O)O)c2ccccc2c1=O)c1c[nH]c2ccccc12 | 9.4* | -10% | 1% | -13% | 35*
CC(C)(C)C(=O)NN=C1CCC(c2ccccc2)CC1 (stereo unspecified) | 19* | 16% | ? | -13% | 24
O=C(c1ccc2c(=O)n3c(nc2c1)CCC3)N1CCN(S(=O)(=O)c2cccc(F)c2)CC1 | / | 12µM* | / | ? | /
COc1ccc(-c2csc(NC(=O)/C(N=Nc3ccccc3)=C(\C)O)n2)cc1 | 8 | 14% | 3% | 59% | 8
CC1=NN(c2ccccc2)C(=O)/C1=C/c1c(O)n(-c2ccc(F)c(Cl)c2)[nH]c1=O | 17* | -1% | -6% | ? | 19
COc1ccc(-n2c(/C=C(\C)O)nc(=O)c3c(C)cc(C)nc32)cc1 | 5 | 0.83µM* | -11% | / | -5
CCCCOc1ccc(N(CC(=O)NCc2ccccc2)C(=O)c2csnn2)cc1 | 27 | -9% | -6% | -25% | 30*
COc1ccc(-n2c(C)cc(/C=C3\SC(=S)NC3=O)c2C)cc1 | 6 | 1% | -5% | 27% | 13
CCOc1ccc(S(=O)(=O)N(CC(=O)Nc2cccnc2)c2ccc(F)cc2)cc1 | -4 | 19% | -1% | 5.9µM* | -12
Cc1nn(C)c(N)c1[N+](=O)[O-] | -3 | -2% | -2% | 26% | 34
OC(CNc1nc2ccccc2s1)c1ccccc1 (stereo unspecified) | 22 | 13µM* | -1% | -29% | 49
CCCc1cc(=O)oc2cc(C)cc(OCC(=O)Nc3ccc(CN4CCOCC4)cc3)c12 | 1 | ? | -5% | 8.3µM* | -2
COc1ccc(-c2c(C)nc3c(-c4ccsc4)cnn3c2N)cc1 | 33* | 16%[0.00184 µM] | 3% | 318% | 85*
O=C(Nc1nc(-c2ccccn2)cs1)c1ccccc1-n1cnnn1 | 10* | ? | -11% | 1.7µM* | 6
CCOC(=O)c1c(C)n(C)c2ccc(OC)c([N+](=O)[O-])c12 | -1 | 2% | 2% | ? | -7
CC1=C(C(=O)OCC2CCCO2)C(c2ccc(C)o2)C2=C(CC(c3ccc(F)cc3)CC2=O)N1 (stereo unspecified) | -2 | ? | -15% | 8% | -8
CCOc1ccc(/C=N/NC(=S)NC2CC3C=CC2C3)cc1 (stereo unspecified) | 2 | ? | 10% | 8.3µM* | 12
COc1cccc(NC(=O)N2CCC(NC(=O)c3ccco3)CC2)c1 | -4 | -4% | -8% | ? | -7
Cc1ccc(S(=O)(=O)n2c(C)nc3ccccc32)cc1 | 2 | 34% | -21% | ? | /
